Each structure is given as a SMILES string.

The experiment deals with Sonic hedgehog protein (Shh). Nature of the experiment: small-molecule binders of Shh protein, primary screen, biochemical, small-molecule microarray, 635/667 nm fluorescence (AID 1151).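 Note: Shh protein binding to compounds spotted on small-molecule microarray slides; score combines spot fluorescence intensity with signal-to-noise across triplicate slides.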 The following applies: small-molecule microarray binding, 635 nm fluorescence; higher = more signal.
In turn, `CC(C)CNC(=O)[C@@]1(c2ccc([N+](=O)[O-])cc2)CC(=O)N(CC23CC4CC(CC(C4)C2)C3)[C@@H]1c1ccc(CO)cc1` displayed a composite z-score of 1.04.
`COc1ccc([Si](C)(C)[C@@H]2[C@@H](CC(=O)N(CCO)Cc3ccccc3)O[C@]3(C(=O)N(C)c4ccccc43)[C@H]2C)cc1` registered a composite z-score of 1.74.
In turn, `CC(C)N1C(=O)C[C@@](C(=O)NCc2ccccc2)(c2ccc([N+](=O)[O-])cc2)[C@H]1c1ccc(CO)cc1` had a composite z-score of 0.235.
To `O=C1C2C=CC(C(O)c3ccc(B(O)O)cc3)N(Nc3ccccc3)C2C(=O)N1c1ccccc1` (stereo not given) belongs -0.661.
Compound `O=C(CCN1CCOCC1)c1cccc(O)c1` registered a composite z-score of 1.82.
The compound `C=CC[C@]1(C(=O)N2CCOCC2)N=C(c2ccc(OCCCO)cc2)O[C@H]1c1ccccc1` registered a composite z-score of -0.509.
In turn, `C=CC(=C)C1=CCO[C@@H]1[C@H]1CCCN1S(=O)(=O)c1ccccc1[N+](=O)[O-]` came in with a composite z-score of 1.84.
`COc1ccc(C#Cc2ccc3c(c2)[C@]2(C(=O)N3)[C@H](c3ccc(O)cc3)N3[C@H](c4ccccc4)[C@H](c4ccccc4)OC(=O)[C@H]3[C@@H]2C(=O)NC[C@H](O)c2ccccc2)cc1` had a composite z-score of 1.05.
As for `CN1C=C(C(=O)OCCS(C)(=O)=O)C(C(=O)OCCS(C)(=O)=O)=CC(CCCO)=CC1C1CC1` (stereo not given), the composite z-score stood at 0.501.
As for `C=CC[C@@]1(C(=O)NCC(O)CO)N=C(c2ccc(OCCCO)cc2)O[C@@H]1c1ccccc1N=[N+]=[N-]` (stereo not given in full), the composite z-score was -0.0776.
